Sfp PPTase inh: qHTS Assay for Inhibitors of Bacillus subtilis Sfp phosphopantetheinyl transferase (PPTase); 4'-phosphopantetheinyl transferase ffp (Bacillus subtilis), Q9F4F7; Potency, µM, actives largely listed as inhibitors; hit rate 3.5% among 310,000; AID 1490, 2009; Biochemical Sfp PPTase activity, qHTS;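 further: the enzyme is Sfp with the accession as filed and its product quenches rhodamine fluorescence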
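Sfp 15 nM + cpd, 15 min RT; start w/ rhodamine-CoA 5 uM, BHQ-2-YbbR 12.5 uM (final); 50 mM Hepes pH 7.6, 10 mM MgCl2, 0.01% NP-40, 0.01% BSA; read 525/598 nm at 0 and 30 min.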
VDR inhibitor: Inhibitors of the vitamin D receptor (VDR): qHTS; Vitamin D3 receptor (Homo sapiens), P11473; AID 504847, 2011; VDR-SRC2-3 peptide fluorescence polarization, 2 h; hit rate 0.93% among 400,000; Potency, µM, usual class: inhibitors
Target sequence (P11473 whole entry, looked up): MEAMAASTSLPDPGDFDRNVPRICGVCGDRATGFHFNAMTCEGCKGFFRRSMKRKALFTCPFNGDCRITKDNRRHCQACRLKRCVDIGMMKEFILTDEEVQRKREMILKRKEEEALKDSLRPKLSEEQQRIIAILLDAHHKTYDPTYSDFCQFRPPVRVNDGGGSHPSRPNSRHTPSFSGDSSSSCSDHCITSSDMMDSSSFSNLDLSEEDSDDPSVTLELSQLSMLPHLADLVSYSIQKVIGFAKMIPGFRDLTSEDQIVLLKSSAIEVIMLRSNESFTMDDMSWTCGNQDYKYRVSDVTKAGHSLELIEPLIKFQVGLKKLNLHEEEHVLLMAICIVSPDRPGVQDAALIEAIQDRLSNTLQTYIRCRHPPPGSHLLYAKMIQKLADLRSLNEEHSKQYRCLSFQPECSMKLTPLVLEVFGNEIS
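FP read-out; VDR + SRC2-3 coactivator peptide; 23 nl compound by pintool; 2 h RT incubation; reagents held at 4 deg C, protected from light.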
TrxR1 substrate: qHTS Assay for Substrates of Mammalian Selenoprotein Thioredoxin Reductase 1 (TrxR1): qHTS | purified TrxR1 substrate turnover, NADPH consumption readout | Potency, µM (highest dose often 114 µM) | hit rate 0.01% among 390,000 | AID 588456, 2011; further: nearly all actives have a fitted effect of over 50% in size
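Rat TrxR1, dispensed at 90 nM, was prereduced with 400 uM NADPH (final) for 5 min at ~22 deg C, then incubated with compound 15 min before 400 uM selenite. A first-read NADPH fluorescence drop versus no-compound background flagged substrates.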
mIDH1 inhibitor: qHTS for Inhibitors of mutant isocitrate dehydrogenase 1 (IDH1): qHTS | Potency, µM (series often up to 76.6 µM), most hits filed as inhibitors | Isocitrate dehydrogenase [NADP] cytoplasmic (Homo sapiens), O75874 | IDH1-R132H enzyme, NADPH consumption, diaphorase/resazurin fluorescence | hit rate 0.093% among 390,000; further: nearly all actives have a fitted effect of over 65% in size
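IDH1-R132H (0.5 ug/mL) preincubated 30 min with compound, then NADPH (0.016 mM) and alpha-KG (2 mM) added; 80 min at RT, pH 7.5. Remaining NADPH coupled via diaphorase/resazurin to fluorescence (540/590 nm); concentration-response curves normalized to no-enzyme control.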
TrxR1 inh: qHTS Assay for Inhibitors of Mammalian Selenoprotein Thioredoxin Reductase 1 (TrxR1): qHTS. recombinant rTrxR1, NADPH fluorescence consumption, selenite substrate. Potency, µM (top dose mostly 114 µM), hits mostly inhibitors. hit rate 1% among 390,000; further: nearly all actives have a fitted effect of over 65% in size
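Rat TrxR1 (90 nM in the dispensed reagent) was pre-reduced with 400 uM NADPH for 5 min at room temperature, then incubated with compound for 15 min. After 400 uM selenite was added, NADPH fluorescence (Ex 340/Em 450 nm) was followed for 8 min.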
PLK1 PBD inh: qHTS for Inhibitors of PLK1-PDB (polo-like kinase 1 - polo-box domain): Primary Screen. Plk1 PBD binding of FITC phosphopeptide, fluorescence polarization. Potency, µM, hits mostly inhibitors. hit rate 2.8% among 360,000; further: series mostly up to about 57 µM; nearly all actives have a fitted effect of over 65% in size
A number is an active result; ! = not confirmed by another sample; [ ] = dose if it differs, or a comment. Only some compounds are listed: those with a hit (about 5.2% of all), similar ones and a draw of the others. The call rests on the fitted dose curve; in most records, active means well fitted curve in the direction sought with a large enough effect; inconclusive means small, poorly fitted or top-dose-only effect, or another doubt; inactive means no such curve, though single readings can be large; an effect the other way counts as inactive or inconclusive.

`Cc1cc(-c2nn3c(-c4ccccc4)nnc3s2)c2ccccc2n1` gave Sfp PPTase inh inconclusive, VDR inhibitor inconclusive, TrxR1 substrate inactive, mIDH1 inhibitor inactive, TrxR1 inh inactive and PLK1 PBD inh 12µM.
Screening O=C(NCCC1=CCCCC1)C1CCN(C(=O)N2CCOc3ccccc32)CC1 returned VDR inhibitor inactive, TrxR1 substrate inactive, mIDH1 inhibitor inactive and TrxR1 inh inactive.
CCOC(=O)C(Sc1cc(C)nc(N)n1)C(C)=O (stereo not drawn) was read as Sfp PPTase inh 56.2µM, VDR inhibitor inactive, TrxR1 substrate inactive, mIDH1 inhibitor inactive, TrxR1 inh inactive and PLK1 PBD inh inactive.
Clc1cccc(-c2ccc(CNCc3ccccn3)o2)c1 was read as Sfp PPTase inh 79.4µM, VDR inhibitor inactive, TrxR1 substrate inactive, mIDH1 inhibitor inactive, TrxR1 inh inconclusive and PLK1 PBD inh inactive.
`COc1cc(OC)c(-n2cc(-c3ccc(OC)c(OC)c3)[nH]c2=S)cc1Cl` gave Sfp PPTase inh inactive, VDR inhibitor inactive, TrxR1 substrate inactive, mIDH1 inhibitor inactive, TrxR1 inh inconclusive and PLK1 PBD inh 29.9µM.
For CCN1C(=O)[C@H]2[C@@H](c3ccc(C)cc3)N3C(=O)N(c4ccc(OC)cc4)C(=O)[C@@]3(C)[C@H]2C1=O the results were Sfp PPTase inh inactive, VDR inhibitor inactive, TrxR1 substrate inactive, mIDH1 inhibitor inactive, TrxR1 inh inactive and PLK1 PBD inh 21.2µM.
COc1ccc(S(=O)(=O)N2CCCN(CC(=O)Nc3ccc4c(c3)OCO4)CC2)cc1 was read as Sfp PPTase inh inactive, VDR inhibitor inactive, TrxR1 substrate inactive, mIDH1 inhibitor inactive, TrxR1 inh 79.4µM and PLK1 PBD inh inactive.
Screening Cc1cc(=O)[nH]c2ccc([N+](=O)[O-])cc12 returned TrxR1 substrate inactive and TrxR1 inh inactive.
Screening CC1CCCCC1NC(=O)/C(C#N)=C/c1ccc(F)c(F)c1 (stereo not drawn) returned Sfp PPTase inh inactive, VDR inhibitor inactive, TrxR1 substrate inactive, mIDH1 inhibitor inactive, TrxR1 inh inactive and PLK1 PBD inh inactive.
`COc1ccc(N2C(=O)CC(Sc3nnc(-c4ccccc4F)n3C)C2=O)cc1` (stereo not drawn) gave Sfp PPTase inh inactive, VDR inhibitor inactive, TrxR1 substrate inactive, mIDH1 inhibitor inactive, TrxR1 inh 32µM and PLK1 PBD inh 24µM.
For CCc1n[nH]c(=S)n1/N=C/c1cc(OC)cc([N+](=O)[O-])c1O the results were Sfp PPTase inh 22µM, VDR inhibitor inactive, TrxR1 substrate inactive, mIDH1 inhibitor inactive, TrxR1 inh inactive and PLK1 PBD inh inconclusive.
Nc1ccc2c(c1)C/C(=C/c1ccco1)C2=O was read as Sfp PPTase inh inactive, VDR inhibitor inactive, TrxR1 substrate inactive, mIDH1 inhibitor inactive, TrxR1 inh 56µM and PLK1 PBD inh inconclusive.
Screening Cc1nc(N2CCN(c3ccccc3O)CC2)c2c(-c3ccccc3)csc2n1 returned Sfp PPTase inh inactive, VDR inhibitor inactive, TrxR1 substrate inactive, mIDH1 inhibitor inactive, TrxR1 inh inactive and PLK1 PBD inh inactive.
`CCCCNCc1nc2ccccc2c(=O)[nH]1` gave Sfp PPTase inh inconclusive, VDR inhibitor inactive, TrxR1 substrate inactive, mIDH1 inhibitor inactive, TrxR1 inh inactive and PLK1 PBD inh inactive.
`CC(=O)c1cc(NC(=O)c2ccccc2)c(=O)oc1C` gave Sfp PPTase inh inconclusive, VDR inhibitor inactive, TrxR1 substrate inactive[11.4 µM], mIDH1 inhibitor inactive, TrxR1 inh inactive and PLK1 PBD inh inconclusive.
CCC(=O)Nc1nnc(-c2ccccn2)o1 was read as Sfp PPTase inh 50µM, VDR inhibitor inactive, TrxR1 substrate inactive, mIDH1 inhibitor inactive, TrxR1 inh inactive and PLK1 PBD inh inactive.
Screening CCCCn1c(=N)n(CC(=O)c2ccco2)c2ccccc21 returned Sfp PPTase inh inactive, VDR inhibitor inactive, TrxR1 substrate inactive, mIDH1 inhibitor inactive, TrxR1 inh inactive and PLK1 PBD inh inactive.
For O=C(CNC(=O)c1ccco1)Nc1ccc(F)cc1 the results were Sfp PPTase inh inactive, VDR inhibitor inactive, TrxR1 substrate inactive, mIDH1 inhibitor inactive, TrxR1 inh inactive and PLK1 PBD inh 27µM.
Screening COc1ccc(CN2CCCN(S(=O)(=O)c3ccc(Br)cc3)CC2)cc1 returned Sfp PPTase inh inactive, VDR inhibitor inactive, TrxR1 substrate inactive, mIDH1 inhibitor inactive, TrxR1 inh inconclusive and PLK1 PBD inh 26.7µM.
`O=S(=O)(NCc1csc(-c2ccccc2)n1)c1ccccc1` gave VDR inhibitor inactive, TrxR1 substrate inactive and TrxR1 inh inactive.
For Oc1c(C=Nc2ccccc2)sc2ccccc12 the results were Sfp PPTase inh inactive, VDR inhibitor inactive, TrxR1 substrate inactive, mIDH1 inhibitor inactive, TrxR1 inh inactive and PLK1 PBD inh inactive.
`O=C(O)c1cc(=O)c2cccc(O)c2[nH]1` gave Sfp PPTase inh 79.4µM!, VDR inhibitor inactive, TrxR1 substrate inactive[0.457 µM] and TrxR1 inh inactive.
`COc1cc(/C=C2\SC(=Nc3ccccc3)N(Cc3ccco3)C2=O)ccc1OC(C)C(=O)O` (stereo not drawn) gave Sfp PPTase inh inconclusive, VDR inhibitor inconclusive, TrxR1 substrate inactive, mIDH1 inhibitor inactive, TrxR1 inh inactive and PLK1 PBD inh inconclusive.
For CC1Sc2ccc(S(=O)(=O)CCC(=O)Nc3ccccc3Cl)cc2NC1=O (stereo not drawn) the results were Sfp PPTase inh inactive, VDR inhibitor inactive, TrxR1 substrate inactive, mIDH1 inhibitor inactive, TrxR1 inh inactive and PLK1 PBD inh 27µM.
For COc1ccc(C2=CC(c3cc(OC)c(OC)c(OC)c3)NC(=S)N2)cc1 (stereo not drawn) the results were Sfp PPTase inh inactive, VDR inhibitor inactive, TrxR1 substrate inactive, mIDH1 inhibitor inactive, TrxR1 inh inconclusive and PLK1 PBD inh 11.9µM.
`COc1ccc(C2=Nn3c(nnc3-c3ccccc3C)SC2)cc1OC` gave Sfp PPTase inh inactive.
Screening O=C(CNC(=O)c1cccc(-n2cccc2)c1)Nc1ccccc1Br returned mIDH1 inhibitor inactive and PLK1 PBD inh inactive.
CCOC(=O)c1c(C)[nH]c(C)c1S(=O)(=O)NCC(=O)Nc1ccc(C)c(N(C)C)c1 was read as VDR inhibitor inactive, TrxR1 substrate inactive, mIDH1 inhibitor inactive and TrxR1 inh inactive.
`CCn1c(N2CCC(Cc3ccccc3)CC2)nc2c1c(=O)[nH]c(=O)n2C` gave Sfp PPTase inh inactive, VDR inhibitor inactive, TrxR1 substrate inactive, mIDH1 inhibitor inactive, TrxR1 inh inactive and PLK1 PBD inh 30µM.
CCC(NC(=O)CCl)c1ccc(C)cc1 (stereo not drawn) was read as Sfp PPTase inh inactive, VDR inhibitor inactive, TrxR1 substrate inactive, mIDH1 inhibitor inactive, TrxR1 inh inactive and PLK1 PBD inh 30µM.

Screens as filed in PubChem.
